Dicer processing – blocks human Dicer maturation of pre-miR-21 | Q9UPY3 | cat-ELCCA pre-miR-21 Dicer processing, chemiluminescence; hits give high values | z-score at 25 µM | actives 6% (n = 47,000) | AID 1347074; in the data active means z-score above about 3, passing the limit was not always enough;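 further: plate controls were vehicle for no effect and no enzyme for full effect; higher signal means more uncleaved substrate so more Dicer inhibition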
Target sequence (Q9UPY3 whole entry, looked up): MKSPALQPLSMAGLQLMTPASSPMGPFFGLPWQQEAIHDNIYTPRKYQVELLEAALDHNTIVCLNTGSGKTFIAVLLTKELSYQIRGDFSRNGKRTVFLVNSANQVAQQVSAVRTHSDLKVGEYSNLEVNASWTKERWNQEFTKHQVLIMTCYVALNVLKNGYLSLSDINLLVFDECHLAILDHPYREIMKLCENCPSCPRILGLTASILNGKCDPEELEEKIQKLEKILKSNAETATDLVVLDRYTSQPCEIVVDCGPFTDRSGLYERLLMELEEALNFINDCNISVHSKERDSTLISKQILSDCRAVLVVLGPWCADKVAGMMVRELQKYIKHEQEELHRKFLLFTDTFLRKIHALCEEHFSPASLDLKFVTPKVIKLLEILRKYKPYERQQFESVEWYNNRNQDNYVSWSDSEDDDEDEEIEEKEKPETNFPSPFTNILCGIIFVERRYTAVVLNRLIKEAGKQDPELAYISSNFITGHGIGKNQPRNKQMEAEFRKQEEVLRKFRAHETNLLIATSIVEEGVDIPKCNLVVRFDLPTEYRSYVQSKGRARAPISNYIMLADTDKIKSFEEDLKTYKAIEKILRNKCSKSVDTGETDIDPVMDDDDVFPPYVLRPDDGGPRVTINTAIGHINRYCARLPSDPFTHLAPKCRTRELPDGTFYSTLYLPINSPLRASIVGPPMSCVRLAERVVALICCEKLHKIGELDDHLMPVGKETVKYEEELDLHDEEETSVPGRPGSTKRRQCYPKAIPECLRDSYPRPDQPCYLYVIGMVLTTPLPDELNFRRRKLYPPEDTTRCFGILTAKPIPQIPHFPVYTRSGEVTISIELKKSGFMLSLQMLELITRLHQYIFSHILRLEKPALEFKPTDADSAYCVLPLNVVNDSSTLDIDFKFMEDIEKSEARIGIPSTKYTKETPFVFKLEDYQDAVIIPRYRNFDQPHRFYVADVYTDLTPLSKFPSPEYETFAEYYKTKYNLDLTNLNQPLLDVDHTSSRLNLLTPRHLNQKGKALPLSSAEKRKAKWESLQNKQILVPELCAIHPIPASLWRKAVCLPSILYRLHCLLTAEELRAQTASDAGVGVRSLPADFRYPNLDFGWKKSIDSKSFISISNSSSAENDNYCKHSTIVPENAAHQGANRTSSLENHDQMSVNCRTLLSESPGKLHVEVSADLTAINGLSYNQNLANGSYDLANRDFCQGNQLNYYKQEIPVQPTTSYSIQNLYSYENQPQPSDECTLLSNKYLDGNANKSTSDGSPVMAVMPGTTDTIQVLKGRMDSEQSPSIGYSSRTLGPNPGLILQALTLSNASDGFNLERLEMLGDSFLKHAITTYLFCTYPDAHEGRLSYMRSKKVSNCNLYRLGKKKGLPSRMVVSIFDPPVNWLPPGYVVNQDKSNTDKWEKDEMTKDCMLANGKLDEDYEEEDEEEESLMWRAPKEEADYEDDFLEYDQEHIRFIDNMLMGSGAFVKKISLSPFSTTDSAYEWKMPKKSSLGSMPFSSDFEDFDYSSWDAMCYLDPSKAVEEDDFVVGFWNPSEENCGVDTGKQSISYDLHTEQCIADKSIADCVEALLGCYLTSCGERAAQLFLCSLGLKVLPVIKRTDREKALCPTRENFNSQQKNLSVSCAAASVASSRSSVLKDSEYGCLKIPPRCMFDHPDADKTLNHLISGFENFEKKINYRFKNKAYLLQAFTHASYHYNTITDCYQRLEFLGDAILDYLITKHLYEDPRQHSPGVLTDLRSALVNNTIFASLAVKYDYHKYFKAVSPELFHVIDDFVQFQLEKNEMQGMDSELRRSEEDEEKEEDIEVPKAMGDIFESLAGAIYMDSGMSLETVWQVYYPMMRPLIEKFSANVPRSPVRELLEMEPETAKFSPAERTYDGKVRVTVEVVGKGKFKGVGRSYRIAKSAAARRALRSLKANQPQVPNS
An asterisk follows results filed as active. The full list was thinned out, with hits kept by preference.

SMILES	Dicer processing
Cc1ccc(-c2cn3c4c(=O)n(C)c(=O)n(C)c4nc3n2Cc2ccc(F)cc2)cc1	0.9
O=C(c1cnn2c(C(F)F)cc(-c3ccccc3)nc12)N1CCCc2ccccc21	-1.5
COc1ccccc1C1CCN(c2ccc(C3OCC(C)(C)CO3)cc2[N+](=O)[O-])CC1	2.86
O=C(Cn1c(=O)oc2ccccc21)Nc1nnc(SCC(=O)N2CCCCC2)s1	1.05
O=c1c(Cc2ccccc2)coc2ccccc12	1.26
COc1ccc(/C=N/NS(=O)(=O)c2ccc(Cl)cc2)cc1OC	3.54*
COc1ccc(C2C(C(=O)OC3CCCCC3)=C(C)NC3=C2C(=O)CC(C)(C)C3)cc1 (stereo not given)	-0.3
COCCCNc1nc2c(c(=O)n(C)c(=O)n2C)n1Cc1cccc2ccccc12	-1.14
COC(=O)c1ccc(CN(C)C)o1	5.79*
CCc1ccc2[nH]c(C(=O)NCc3cc(Cl)ccc3Cl)cc2c1	-4.11
CC(Oc1ccccc1F)C(=O)Nc1nc2ccc(S(C)(=O)=O)cc2s1 (stereo not given)	-0.69
CSc1sc(C#N)c2c1/C(=N/OC(C)=O)CCC2	-1.02
COc1ccccc1Nc1nc(C)cs1	-0.15
COCCNC(=O)c1cc2sc3ccccc3c2s1	3.85*
CCOC(=O)CSc1nc(SCC(=O)OCC)c2c3c(sc2n1)CCC3	2.88
C=CCNC(=S)/N=C(\N)N1CCOCC1	-0.33
COc1cc(C2c3c(oc4cc(C)c(C)cc4c3=O)C(=O)N2c2ccc(C)cn2)ccc1O (stereo not given)	14.6*
COc1ccc(CN2C(=O)c3oc4ccc(C)cc4c(=O)c3C2c2ccc(O)c(OC)c2)cc1 (stereo not given)	-0.31
Nc1ccc(-c2nc3c(Cl)cccc3[nH]2)cc1	1.69
O=C(Nc1ccc(O)cc1)c1cc2n(n1)C(C(F)(F)F)CC(c1ccco1)N2 (stereo not given)	1.16
Nc1cccc(/C=C/c2nc3ccc(N)cc3[nH]2)c1	3.7*
COc1ccc(OC)c(Sc2ncccc2C(=O)O)c1	-1.05
Cc1ccc(N2C(=O)CC(Nc3ccc(C)c(C)c3)C2=O)c(C)c1 (stereo not given)	0.84
NC(=NCc1ccccc1)c1ccc(Cl)cc1	1.23
Cc1ccc2c(c1)-c1cc(C)nn1C(c1ccc3c(c1)OCO3)N2 (stereo not given)	1.17
SMILES	Dicer processing
CN(C)S(=O)(=O)n1cc(/C=C/c2noc(-c3ccccc3O)n2)c2ccccc21	-0.79
CC(Oc1ccccc1-c1ccccc1)c1n[nH]c(=S)n1-c1ccccc1 (stereo not given)	3.34*
Cc1cnc(NS(=O)(=O)c2cn(C)cn2)c(Br)c1	1.09
CCCCC(Nc1ncnc2ccc(Br)cc12)C(=O)O (stereo not given)	3.9*
CCCOC(=O)C1=C(C)NC2=C(C(=O)CC(C)(C)C2)C1c1ccc(OC)c(OC)c1 (stereo not given)	-0.38
O=C(CN1C2=NCCN2c2ccccc21)c1ccc(Cl)cc1	0
Cc1cc(=O)n2ncnc2n1CC(=O)N/N=C/c1ccc(Cl)cc1	-0.7
Cc1nn(-c2ccccc2)cc1/C=N/NC(=O)c1oc2nc(-c3cccs3)cc(-c3ccco3)c2c1N	-2.76
CC(C)NC(=O)NC(=O)c1ccc(Oc2cc(Cl)cc(Cl)c2)c([N+](=O)[O-])c1	0.32
O=c1cc(NCCC2=CCCCC2)c2ccccc2o1	3.54*
COc1cc(C2c3c(oc4ccc(C)cc4c3=O)C(=O)N2c2nc(C)c(C)s2)ccc1O (stereo not given)	0
CCOC(=O)CC1=Nc2ccccc2NC(=O)C1	0.09
CC1=CCC2C(=O)N(c3ncccn3)C(=O)C2C1 (stereo not given)	3.68*
COc1ccc(-c2noc(-c3cccs3)n2)cc1	3.91*
CSc1ssc(=Nc2ccc(F)c(F)c2)c1-c1ccccc1	3.62*
O=C1Nc2ccc(S(=O)(=O)Nc3ccccc3O)c3cccc1c23	7.95*
O=C1SCCC1NS(=O)(=O)c1ccccc1 (stereo not given)	0.5
CC(C)n1c(CN2CCOCC2)nc2c1c(=O)n(C)c(=O)n2C	-1.54
O=C(CC(Sc1ccc(Cl)cc1)c1ccc(Cl)cc1)c1ccccc1 (stereo not given)	-3.45
CSc1cccc(NC(=O)CN(c2ccccc2)S(=O)(=O)N(C)C)c1	-1.68
Cc1cc2oc3c(c(=O)c2cc1C)C(c1ccc(C(C)C)cc1)N(CCCN(C)C)C3=O (stereo not given)	-0.82
Cc1c(C(=O)N(Cc2ccccc2)C2CCS(=O)(=O)C2)oc2ccccc12 (stereo not given)	1.09
O=c1c(Oc2ccccc2Br)c(C(F)(F)F)oc2cc(O)ccc12	1.03
Cc1cc(C)c(C)c(S(=O)(=O)NCc2ccccn2)c1C	0.91
COc1ccc(-c2cc(C(F)(F)F)nc(SCCC(=O)N3CCCC3)n2)cc1	3.26*
SMILES	Dicer processing
O=C1c2ccccc2C(=O)N1c1ccc(-n2ccc(C(F)(F)F)n2)cc1	-0.46
COCCCN=C(Nc1cc(C)c(C)cc1C)SC	3.9*
Cc1nn2c3c(cnc2c1-c1ccc(Cl)cc1)C(=O)CC(c1cccs1)C3 (stereo not given)	-0.48
CCn1c(SCC(N)=O)nnc1-c1oc2nc(-c3ccccc3)cc(-c3ccco3)c2c1N	-2.48
CCCCC(=O)Nc1nc2ccccc2s1	-0.22
CCOc1ccc(C2c3c(oc4ccccc4c3=O)C(=O)N2c2nnc(C)s2)cc1OCC (stereo not given)	-0.46
COc1ccc(COC(=O)C2=C(C)NC3=C(C(=O)CCC3)C2c2cc3c(cc2Cl)OCO3)cc1 (stereo not given)	4.24*
CC(C)(C)c1cc(C(C)(C)C)n(-c2ccc(C(=O)NN)cc2)n1	-1.05
Fc1ccc(OCc2nc(-c3ccccc3)no2)cc1	1.9
CCOC(=O)c1oc2cc(O)c(CC)cc2c(=O)c1-c1ccc2c(c1)OCCO2	4.52*
O=C1NC(c2ccccc2Cl)Nc2sc3c(c21)CCN(Cc1ccccc1)C3 (stereo not given)	1.91
CSc1nc(-c2cccnc2)nc(-c2ccccc2)c1C#N	-1.81
O=C(Oc1cccc(NC2=NS(=O)(=O)c3ccccc32)c1)c1cccs1	1.05
O=C1N2CN(Cc3ccccc3)CN=C2SC1(CO)CO	-0.3
COc1ccc(-n2sc3c(c2=S)-c2ccccc2NC3(C)C)cc1OC	2.01
O=S(=O)(CS(=O)(=O)NCCc1ccc(Cl)cc1)NCCc1ccc(Cl)cc1	0.29
CC1(C)C=Cc2cc(/C(N)=N/O)ccc2O1	0.53
Brc1ccc(CSc2nccn2-c2cccnc2)cc1	0.47
O=C(c1ccc(F)cc1)c1sc(Nc2ccc(F)cc2)nc1-c1ccccc1	1.19
N#CCc1n[nH]c(=S)n1-c1ccc(Cl)c(Cl)c1	1.06
C=C1SC(=Nc2ccccc2Cl)N(C(=O)c2c(-c3ccccc3Cl)noc2C)C1(C)C	-0.46
O=C(Cn1c(=O)sc2ccccc21)Nc1nccs1	-1.15
CCCCc1[nH]nc2c1C1(CCN(C)CC1)C(C#N)=C(N)O2	-7.21
Cc1cc2c(cc1C)CN(c1cccc(Cl)c1)C2	1.14
CC1CN(c2nc3c([nH]2)c(=O)n(C)c(=O)n3C)CC(C)O1 (stereo not given)	-3.65
CN(C)S(=O)(=O)N(CC(=O)NCC1CCCO1)c1ccccc1 (stereo not given)	-0.79
Cc1c(C#N)sc(C(=O)N=CN(C)C)c1C	0.28
COC(=O)NC(=O)c1ccc(Oc2ccc(C(F)(F)F)cc2[N+](=O)[O-])cc1	2.59
CCCN1C(=O)C(O)(CC(=O)c2ccc3c(c2)OCO3)c2cc(Br)ccc21 (stereo not given)	2.83
CC(C)(C)NC1=C(C#N)C(=O)NC(c2ccccc2O)S1 (stereo not given)	3.86*
